Results: ChEMBL document CHEMBL1961873, “Compounds: GSK PKIS; Assays: Nanosyn kinase panel” (2012)

Key:
[1] = molecular target: Fibroblast growth factor receptor 4 (Homo sapiens) (UniProt P22455); details: at 1 µM;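 further: reported figure is the averaged percent inhibition of FGFR4, from the GSK PKIS kinase screening panel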
[2] = molecular target: Tyrosine-protein kinase Fgr (Homo sapiens) (UniProt P09769); details: at 0.1 µM
[3] = molecular target: Tyrosine-protein kinase Fgr (Homo sapiens) (UniProt P09769); details: at 1 µM
[4] = molecular target: Vascular endothelial growth factor receptor 1 (Homo sapiens) (UniProt P17948); details: at 0.1 µM
Chain of Vascular endothelial growth factor receptor 1 (Homo sapiens) (P17948 whole entry): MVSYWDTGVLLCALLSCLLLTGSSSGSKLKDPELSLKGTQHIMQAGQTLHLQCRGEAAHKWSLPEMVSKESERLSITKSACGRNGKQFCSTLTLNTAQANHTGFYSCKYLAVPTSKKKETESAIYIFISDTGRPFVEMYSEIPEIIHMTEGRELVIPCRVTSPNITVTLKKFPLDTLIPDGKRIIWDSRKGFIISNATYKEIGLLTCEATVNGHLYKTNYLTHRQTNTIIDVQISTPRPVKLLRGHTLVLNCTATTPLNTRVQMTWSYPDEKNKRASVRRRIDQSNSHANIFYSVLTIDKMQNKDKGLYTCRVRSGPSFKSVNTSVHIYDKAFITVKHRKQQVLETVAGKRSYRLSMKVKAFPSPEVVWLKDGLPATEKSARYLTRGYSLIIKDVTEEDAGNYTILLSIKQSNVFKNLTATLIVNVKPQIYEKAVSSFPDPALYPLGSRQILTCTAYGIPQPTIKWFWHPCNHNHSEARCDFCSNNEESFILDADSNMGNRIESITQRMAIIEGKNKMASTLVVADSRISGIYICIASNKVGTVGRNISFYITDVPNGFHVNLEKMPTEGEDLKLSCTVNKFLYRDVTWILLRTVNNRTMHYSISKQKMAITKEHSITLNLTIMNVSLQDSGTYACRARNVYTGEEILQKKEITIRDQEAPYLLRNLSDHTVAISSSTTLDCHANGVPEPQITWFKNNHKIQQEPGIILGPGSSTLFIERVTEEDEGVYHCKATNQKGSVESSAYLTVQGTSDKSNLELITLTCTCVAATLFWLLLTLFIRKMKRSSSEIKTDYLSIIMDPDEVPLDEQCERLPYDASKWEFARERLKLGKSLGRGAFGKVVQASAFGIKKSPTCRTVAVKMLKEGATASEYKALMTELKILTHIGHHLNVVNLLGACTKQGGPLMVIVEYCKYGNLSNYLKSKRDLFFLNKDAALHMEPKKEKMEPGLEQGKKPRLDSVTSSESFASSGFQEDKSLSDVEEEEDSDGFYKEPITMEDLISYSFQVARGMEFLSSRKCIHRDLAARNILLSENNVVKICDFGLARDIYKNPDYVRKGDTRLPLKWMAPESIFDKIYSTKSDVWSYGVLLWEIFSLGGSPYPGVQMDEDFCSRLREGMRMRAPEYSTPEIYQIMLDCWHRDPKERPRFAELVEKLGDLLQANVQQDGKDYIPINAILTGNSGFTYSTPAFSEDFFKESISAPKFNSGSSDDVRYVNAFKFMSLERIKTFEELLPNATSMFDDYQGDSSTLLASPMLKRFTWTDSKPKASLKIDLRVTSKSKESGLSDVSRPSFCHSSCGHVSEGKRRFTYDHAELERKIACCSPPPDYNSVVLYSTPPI

[5] = molecular target: Vascular endothelial growth factor receptor 1 (Homo sapiens) (UniProt P17948); details: at 1 µM
[6] = molecular target: Receptor-type tyrosine-protein kinase FLT3 (Homo sapiens) (UniProt P36888); details: at 0.1 µM
[7] = molecular target: Receptor-type tyrosine-protein kinase FLT3 (Homo sapiens) (UniProt P36888); details: at 1 µM
[8] = tested on: T1, Receptor-type tyrosine-protein kinase FLT3 (Homo sapiens), P36888 [D835Y]; details: at 0.1 µM
T1 sequence (whole entry): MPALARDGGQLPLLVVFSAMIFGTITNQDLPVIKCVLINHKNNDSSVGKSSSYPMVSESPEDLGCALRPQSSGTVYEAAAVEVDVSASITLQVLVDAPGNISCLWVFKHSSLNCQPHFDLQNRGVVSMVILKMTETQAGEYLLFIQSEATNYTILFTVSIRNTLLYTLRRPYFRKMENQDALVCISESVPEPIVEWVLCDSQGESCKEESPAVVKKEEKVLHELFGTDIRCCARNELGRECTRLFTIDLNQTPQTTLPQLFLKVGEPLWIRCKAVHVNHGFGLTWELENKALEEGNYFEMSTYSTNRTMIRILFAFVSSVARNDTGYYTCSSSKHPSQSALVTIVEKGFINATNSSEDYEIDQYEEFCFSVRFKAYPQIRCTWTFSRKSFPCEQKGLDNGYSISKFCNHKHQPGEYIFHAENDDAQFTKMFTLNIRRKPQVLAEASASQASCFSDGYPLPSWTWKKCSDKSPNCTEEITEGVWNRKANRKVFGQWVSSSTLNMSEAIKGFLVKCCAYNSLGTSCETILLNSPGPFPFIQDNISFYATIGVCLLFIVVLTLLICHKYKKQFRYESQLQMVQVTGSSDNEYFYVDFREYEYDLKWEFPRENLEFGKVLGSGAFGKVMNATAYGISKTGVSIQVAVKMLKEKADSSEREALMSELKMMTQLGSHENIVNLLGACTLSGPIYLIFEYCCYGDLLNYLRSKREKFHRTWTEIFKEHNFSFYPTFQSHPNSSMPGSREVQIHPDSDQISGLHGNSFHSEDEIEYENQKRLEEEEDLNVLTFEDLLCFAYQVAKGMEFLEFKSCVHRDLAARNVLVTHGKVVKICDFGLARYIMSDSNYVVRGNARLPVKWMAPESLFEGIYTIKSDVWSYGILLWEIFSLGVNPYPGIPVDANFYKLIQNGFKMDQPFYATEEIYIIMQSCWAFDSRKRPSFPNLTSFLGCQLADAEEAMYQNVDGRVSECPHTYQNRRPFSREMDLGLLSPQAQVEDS

[9] = molecular target: Non-receptor tyrosine-protein kinase TYK2 (Homo sapiens) (UniProt P29597); details: at 1 µM;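 further: values are mean percent inhibition of TYK2 kinase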
Chain of Non-receptor tyrosine-protein kinase TYK2 (Homo sapiens) (P29597 whole entry): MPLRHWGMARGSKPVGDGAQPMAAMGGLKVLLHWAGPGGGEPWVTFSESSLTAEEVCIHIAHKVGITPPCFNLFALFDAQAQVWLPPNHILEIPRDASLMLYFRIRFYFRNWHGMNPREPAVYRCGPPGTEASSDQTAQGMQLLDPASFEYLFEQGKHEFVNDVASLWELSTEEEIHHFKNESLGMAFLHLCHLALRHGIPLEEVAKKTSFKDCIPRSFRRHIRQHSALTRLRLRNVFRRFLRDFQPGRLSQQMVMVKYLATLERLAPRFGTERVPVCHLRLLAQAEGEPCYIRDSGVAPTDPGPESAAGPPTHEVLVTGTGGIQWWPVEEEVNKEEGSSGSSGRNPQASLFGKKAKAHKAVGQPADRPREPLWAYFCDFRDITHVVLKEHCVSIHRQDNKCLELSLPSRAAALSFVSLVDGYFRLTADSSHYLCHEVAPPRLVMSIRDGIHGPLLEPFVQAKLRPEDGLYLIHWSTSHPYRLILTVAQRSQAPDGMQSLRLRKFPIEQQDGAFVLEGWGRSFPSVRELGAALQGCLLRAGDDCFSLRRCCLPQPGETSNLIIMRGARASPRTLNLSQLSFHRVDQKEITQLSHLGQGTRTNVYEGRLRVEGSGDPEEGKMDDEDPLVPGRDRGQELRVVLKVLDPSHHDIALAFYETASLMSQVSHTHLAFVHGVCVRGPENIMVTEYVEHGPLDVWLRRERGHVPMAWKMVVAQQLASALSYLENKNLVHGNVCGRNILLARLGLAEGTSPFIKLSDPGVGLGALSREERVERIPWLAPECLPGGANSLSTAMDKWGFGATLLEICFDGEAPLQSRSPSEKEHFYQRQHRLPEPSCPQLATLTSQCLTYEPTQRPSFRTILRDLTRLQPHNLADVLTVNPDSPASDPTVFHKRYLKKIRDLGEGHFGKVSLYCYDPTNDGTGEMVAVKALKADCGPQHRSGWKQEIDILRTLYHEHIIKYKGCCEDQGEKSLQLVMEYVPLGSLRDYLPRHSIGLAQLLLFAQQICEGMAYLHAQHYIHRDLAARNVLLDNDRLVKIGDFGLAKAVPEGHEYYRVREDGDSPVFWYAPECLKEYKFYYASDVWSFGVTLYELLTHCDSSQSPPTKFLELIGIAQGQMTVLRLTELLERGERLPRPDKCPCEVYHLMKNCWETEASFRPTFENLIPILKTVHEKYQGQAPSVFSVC

[10] = molecular target: T2, Tyrosine-protein kinase receptor TYRO3 (Homo sapiens) (UniProt Q06418); details: at 0.1 µM;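 further: reported percentages are averaged inhibition values of TYRO3 kinase activity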
T2 sequence (whole entry): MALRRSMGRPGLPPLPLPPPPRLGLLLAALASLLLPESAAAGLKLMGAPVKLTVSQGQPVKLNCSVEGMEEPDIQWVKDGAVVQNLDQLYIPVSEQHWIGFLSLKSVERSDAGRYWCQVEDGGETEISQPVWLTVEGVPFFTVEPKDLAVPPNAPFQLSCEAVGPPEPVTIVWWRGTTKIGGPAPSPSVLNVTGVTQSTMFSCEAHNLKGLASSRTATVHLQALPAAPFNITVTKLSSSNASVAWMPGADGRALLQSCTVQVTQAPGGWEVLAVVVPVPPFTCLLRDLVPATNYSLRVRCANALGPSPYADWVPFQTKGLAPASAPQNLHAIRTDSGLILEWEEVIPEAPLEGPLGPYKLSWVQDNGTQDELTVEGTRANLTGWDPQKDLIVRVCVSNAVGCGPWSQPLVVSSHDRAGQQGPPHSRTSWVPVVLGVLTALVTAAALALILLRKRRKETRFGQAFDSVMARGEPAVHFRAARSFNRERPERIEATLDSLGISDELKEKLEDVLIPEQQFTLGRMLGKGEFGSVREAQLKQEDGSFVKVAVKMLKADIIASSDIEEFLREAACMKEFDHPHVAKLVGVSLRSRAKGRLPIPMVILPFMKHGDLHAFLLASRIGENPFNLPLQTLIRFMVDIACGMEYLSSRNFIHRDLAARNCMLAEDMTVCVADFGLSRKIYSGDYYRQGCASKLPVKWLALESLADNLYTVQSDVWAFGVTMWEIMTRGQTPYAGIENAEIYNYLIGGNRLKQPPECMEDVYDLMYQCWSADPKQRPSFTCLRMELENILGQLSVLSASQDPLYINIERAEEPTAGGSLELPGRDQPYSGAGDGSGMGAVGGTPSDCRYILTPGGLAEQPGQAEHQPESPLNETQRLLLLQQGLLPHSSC

Chain of Fibroblast growth factor receptor 4 (Homo sapiens) (P22455 22-802 limits assumed): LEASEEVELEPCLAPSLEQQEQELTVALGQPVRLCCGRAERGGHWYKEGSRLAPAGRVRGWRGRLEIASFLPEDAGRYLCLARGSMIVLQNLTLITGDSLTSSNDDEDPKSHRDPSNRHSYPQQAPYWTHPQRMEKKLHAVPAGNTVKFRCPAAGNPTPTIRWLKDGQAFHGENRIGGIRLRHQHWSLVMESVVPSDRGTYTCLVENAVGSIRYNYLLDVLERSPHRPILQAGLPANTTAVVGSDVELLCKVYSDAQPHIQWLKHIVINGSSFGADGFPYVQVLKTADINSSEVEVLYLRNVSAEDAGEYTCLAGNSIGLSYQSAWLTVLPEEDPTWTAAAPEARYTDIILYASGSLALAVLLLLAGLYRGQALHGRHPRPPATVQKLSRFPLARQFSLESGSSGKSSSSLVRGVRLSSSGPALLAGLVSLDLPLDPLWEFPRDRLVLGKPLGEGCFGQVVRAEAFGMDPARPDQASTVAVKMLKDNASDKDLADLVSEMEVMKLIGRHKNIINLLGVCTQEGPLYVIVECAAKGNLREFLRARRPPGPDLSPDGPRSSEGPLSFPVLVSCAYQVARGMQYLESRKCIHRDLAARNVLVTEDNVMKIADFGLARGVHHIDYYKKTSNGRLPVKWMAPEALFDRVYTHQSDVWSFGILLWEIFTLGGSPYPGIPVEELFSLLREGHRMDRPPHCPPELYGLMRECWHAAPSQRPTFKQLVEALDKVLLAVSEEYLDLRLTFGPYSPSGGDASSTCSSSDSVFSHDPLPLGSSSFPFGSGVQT
Chain of Tyrosine-protein kinase Fgr (Homo sapiens) (P09769 2-529 limits assumed): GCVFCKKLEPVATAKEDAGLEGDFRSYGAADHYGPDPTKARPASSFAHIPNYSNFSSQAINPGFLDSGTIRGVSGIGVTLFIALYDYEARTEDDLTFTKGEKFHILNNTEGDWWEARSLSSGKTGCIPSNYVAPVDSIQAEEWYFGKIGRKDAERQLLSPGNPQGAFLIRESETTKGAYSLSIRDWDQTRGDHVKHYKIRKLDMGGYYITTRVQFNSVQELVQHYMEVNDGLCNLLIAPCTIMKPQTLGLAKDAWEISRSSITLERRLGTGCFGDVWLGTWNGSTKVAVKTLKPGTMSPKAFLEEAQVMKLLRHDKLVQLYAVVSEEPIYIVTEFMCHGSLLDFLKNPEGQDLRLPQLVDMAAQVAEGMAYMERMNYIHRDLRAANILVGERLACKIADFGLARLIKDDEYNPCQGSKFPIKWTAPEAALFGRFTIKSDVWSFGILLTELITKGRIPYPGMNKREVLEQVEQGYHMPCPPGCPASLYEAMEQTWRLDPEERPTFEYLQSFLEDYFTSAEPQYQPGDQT

Structure (SMILES)	inhibition [1] [%]	inhibition [2] [%]	inhibition [3] [%]	inhibition [4] [%]	inhibition [5] [%]	inhibition [6] [%]	inhibition [7] [%]	inhibition [8] [%]	inhibition [9] [%]	inhibition [10] [%]
CCN1CCC(CC(=O)Nc2n[nH]c3nc(-c4cccs4)c(Br)cc23)CC1	1.97	-0.94	0.5	0.44	3.83	-0.9	9.19	3.26	2.37	-1.49
Nc1nc(-c2ccc3c(c2)C(=Cc2cc(Br)c(O)c(Br)c2)C(=O)N3)cs1	3.96	-0.02	5.44	-0.63	0.2	-3.03	0.66	-2.57	2.43	-0.46
Cc1nn(C)c2cc(N(C)c3ccnc(Nc4cccc(S(N)(=O)=O)c4)n3)ccc12	0.29	14.8	48	2.5	30	2.69	15.4	2.72	2.39	6.07
O=C1NC(=O)C(c2ccc(Cl)cc2)=C1Nc1ccc(Cl)c(C(=O)O)c1	1.95	0.15	2.1	0.79	2.99	-0.57	1.93	-7.38	0.43	-0.81
COC(=O)Nc1nc2cc(Oc3ccc(NC(=O)Nc4cccc(C(=O)O)c4)cc3)ccc2[nH]1	-1.22	3.78	6.34	3.38	8.22	1.16	5.75	3.31	-0.42	0.5
COc1ccc2cc(-c3c(-c4ccncc4)nc(-c4ccc([S+](C)[O-])cc4)n3C)ccc2c1 (stereo not given)	1.73	1.14	6.14	-2.5	-1.05	1.98	1.93	-0.4	-4.84	0.64
Nc1ncnc2occ(-c3ccc(NC(=O)Nc4cccc(C(F)(F)F)c4)cc3)c12	13.3	3.07	25.1	56	91	85.3	93.9	18.4	-3.79	3.18
CCn1c(-c2nonc2N)nc2ccncc21	-0.3	0.66	1.16	0.15	-0.38	3.16	1.23	-3.67	-0.83	-0.29
CCn1c(-c2nonc2N)nc2cncc(C(=O)N3CC[C@H](N)C3)c21	0.42	3.4	1.29	-0.71	4.67	1.58	1.11	-5.73	-0.04	4.09
Nc1nc(-c2ccccn2)c(-c2ccc3ncccc3n2)s1	0.28	1.09	2.08	0.57	5.82	8.03	2.99	-0.61	-1.33	1.89
NCc1ccc(-c2nc(-c3ccc(Cl)c(O)c3)c(-c3ccncc3)[nH]2)cc1	2.75	4.3	32.8	19.8	70.6	-0.2	3.28	2.87	-1.84	0.69
CS(=O)(=O)CCN(CC#N)Cc1ccc(-c2ccc3ncnc(Nc4ccc(OCc5cccc(F)c5)c(Cl)c4)c3c2)o1	-4.08	0.96	1.68	3.08	6.33	-0.67	2.32	-4.23	-4.41	-1.18
COc1cc2ncn(-c3cc(OCc4ccccc4C(F)(F)F)c(C(N)=O)s3)c2cc1OC	-1.16	4.79	14.6	1.92	9.39	0.06	9.95	9.27	-6.76	3.15
Cc1nnc(-c2ccc(C)c(-c3ccc(C(=O)Nc4cccc(C#N)c4)cc3)c2)o1	0.88	4.67	5.11	-0.39	1.58	-0.61	1.58	0.86	-1.12	1.94
CCn1c(-c2nonc2N)nc2cncc(C(=O)N3CCNCC3)c21	2.67	1.29	2.57	0.7	2.54	5.99	4.6	-1.23	-2.3	1.84
CC1=C(C(=O)Nc2ccc3[nH]ncc3c2)C(c2ccc(Cl)c(Cl)c2)CC(=O)N1 (stereo not given)	8.43	1.97	6.08	0.2	2.26	1.43	1.54	-2.38	3.29	1.69
Nc1ncnc2occ(-c3ccc(NC(=O)Nc4cc(C(F)(F)F)cc(C(F)(F)F)c4)cc3)c12	9.49	1.01	15.9	23.4	73.9	19	78.3	12.8	-5.22	2.97

Structure (SMILES)	inhibition [1] [%]	inhibition [2] [%]	inhibition [3] [%]	inhibition [4] [%]	inhibition [5] [%]	inhibition [6] [%]	inhibition [7] [%]	inhibition [8] [%]	inhibition [9] [%]	inhibition [10] [%]
N#Cc1c(NC(=O)c2cccc3ccccc23)sc2c1CCCC2	-0.35	1.53	5.24	-0.49	0.41	2.28	2.23	3.1	-3.92	2.98
[O-][S+]1CCN(Cc2ccc(-c3ccc4ncnc(Nc5ccc(OCc6ccccc6)c(F)c5)c4c3)o2)CC1	0.02	0.4	9.74	1.64	-1.13	-0.1	2.1	-4.8	-3.99	1.34
COc1ccc(COc2ccc(Cc3cnc(N)nc3N)cc2OC)cc1	3.16	-0.01	4.25	1.03	2.11	-1.11	1.13	-4.6	0.26	0.79
c1cnn2ncc(-c3ccnc(Nc4ccc5c(c4)OCCO5)n3)c2c1	4.77	4.29	14.5	8.17	20.5	29.5	75.7	9.31	12.8	5.88
NS(=O)(=O)c1ccc(N/N=C2\C(=O)Nc3ccc(C(=O)NCCc4c[nH]cn4)cc32)cc1	2.39	4.54	19.1	2.21	10.7	7.03	23.4	8.84	0.3	5.07
COc1cc2ncn(-c3cc(O[C@@H](C)c4ccccc4Cl)c(C(N)=O)s3)c2cc1OC	2.7	5.04	32.2	4.55	13.3	5.29	3.2	-3.12	-4.63	2.45
CS(=O)(=O)CCNCc1ccc(-c2ccc3ncnc(Nc4ccc(OCc5cccc(F)c5)c(C(F)(F)F)c4)c3c2)o1	-0.05	3.99	2.16	-0.83	-0.68	1	1.21	-2.74	-3.56	3.52
COc1ccc(-c2nn3ncccc3c2-c2ccnc(Nc3ccc(Cl)c(C(F)(F)F)c3)n2)cc1	0.98	5.75	16.9	-1.35	1.63	-0.69	1.14	-1.91	1.02	0.79
CCn1c(-c2nonc2N)nc2c(C#CC(C)(C)O)nc(OC[C@@H](N)c3ccccc3)cc21	0.19	5	10.2	5.16	33.9	-0.98	-0.75	-1.79	0.35	-0.52
CCn1c(-c2nonc2N)nc2c(N3CCCC3)nccc21	-0.48	-0.82	-0.02	-0.79	-0.61	-0.78	-2	-4.93	4.26	-1.31
Cc1cc(O)cc(C)c1/C=C/c1cncc(-c2nn[nH]n2)c1	0.95	9.4	51.5	3.27	5.69	2.5	4.37	-2.23	-2.7	3.72
CN1CCC(C(=O)Nc2n[nH]c3nnc(-c4ccccc4)cc23)CC1	-0.57	5.18	4.46	0.44	2.94	2.28	1.88	-4.39	-0.97	2.36
CS(=O)(=O)CCNCc1ccc(-c2ccc3ncnc(Nc4ccc(OCc5ccccc5)c(Cl)c4)c3c2)o1	0.28	2.49	11.5	-0.51	0.52	1.48	2.75	-3.65	1.7	0.02
CC(=O)Nc1cccc(C#Cc2cncnc2Nc2ccc(OCc3cccc(F)c3)c(Cl)c2)n1	0.7	4.5	3.79	-1.03	-0.69	-2.34	-0.61	1.25	2.39	0.18
COc1cccc(-n2ncc3c(N/N=C/c4cccc(F)c4)ncnc32)c1	-5.17	7.31	32.6	-0.74	3.31	0.44	6.78	9.42	-0.15	3.08
Cn1cc(C=C2C(=O)Nc3cccnc32)c2ccccc21	14.1	7.5	44	1.42	13.1	20.3	66.2	32.7	0.73	2.36
CS(=O)(=O)CCNCc1nc(-c2ccc3ncnc(Nc4ccc(F)c(Cl)c4)c3c2)cs1	-0.36	5.78	10.6	1.98	-0.42	-0.6	0.63	2.29	-3.18	0.5
